# Measurements: PubChem BioAssay (NCATS)
# Inconclusive results are not listed. A call without a number means that no potency is given here. Calls of active or inactive are those of the source. Unless noted, calls follow the shape of the full dose curve.
# Assays:
# [1] = Primary qHTS for Huh7 cytotoxicity: counterscreen for inhibitors of MERS-S pseudotyped particle cell entry (AID 1479147)
# [2] = Primary qHTS for inhibitors of MERS-S pseudo-typed particle cell entry (AID 1479149); also: nearly all actives have a fitted effect of over 60% in size; also: potency is read from the fitted curve at half-maximal effect
# [3] = Primary qHTS for Vero E6 cytotoxicity: counterscreen for inhibitors of SARS-S pseudo-typed particle cell entry (AID 1479150); also: potency is read from the fitted curve at half-maximal effect
# [4] = Primary qHTS for inhibitors of La Crosse Virus (LACV) - induced cell death in SH-SY5Y cells (AID 1508616; active = well fitted curve in the direction sought with a large enough effect; an effect the other way counts as inactive or inconclusive;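 also: top concentration of the series differs between compounds; higher means more rescue of cells from virus-induced death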)
# How it was run: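 Rescue of virus-induced death was read as ATPLite luminescence after 6 days at 37C, scaled between DMSO wells with LACV and without virus. Cells were SH-SY5Y, 6000/well, infected at 0.01 MOI after compound addition.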
# [5] = biological target: Calcium and integrin-binding protein 1 (Homo sapiens) (UniProt Q99828); assay: Primary qHTS for Identification of Calcium Integrin Binding Protein 1 (CIB1) Competitor (AID 1508620; active = well fitted curve in the direction sought with a large enough effect; an effect the other way counts as inactive or inconclusive;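 also: GST tagged CIB1 binding a fluorescein labelled alphaIIb integrin peptide tracer; top concentration of the series differs between compounds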)
# How it was run: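 Fluorescence polarization competition: GST-tagged CIB1 (1 uM final) preincubated with compound 15 min at room temperature, then FITC-labelled alphaIIb peptide (100 nM final) added. After 15 min at room temperature, polarization read at Ex 480/Em 540.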
# Sequence of Calcium and integrin-binding protein 1 (Homo sapiens) (Q99828 whole entry, looked up): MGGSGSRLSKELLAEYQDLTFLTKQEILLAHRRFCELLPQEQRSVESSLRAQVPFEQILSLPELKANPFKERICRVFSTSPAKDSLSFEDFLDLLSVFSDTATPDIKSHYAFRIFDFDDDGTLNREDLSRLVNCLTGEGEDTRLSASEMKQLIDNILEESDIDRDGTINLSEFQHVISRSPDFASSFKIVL
SMILES,Potency [1],Potency [2],Potency [3],Potency [4],Potency [5]
CCCN(CCc1cccs1)[C@H]1CCc2c(O)cccc2C1,inactive,inactive,inactive,,
COC(=O)N[C@H](C(=O)N[C@@H](Cc1ccccc1)[C@@H](O)CN(Cc1ccc(-c2ccccn2)cc1)NC(=O)[C@@H](NC(=O)OC)C(C)(C)C)C(C)(C)C,inactive,inactive,inactive,,
CCOc1ccccc1OCCN[C@H](C)Cc1ccc(OC)c(S(N)(=O)=O)c1,inactive,inactive,inactive,,
CCCCc1ncc(/C=C(\Cc2cccs2)C(=O)O)n1Cc1ccc(C(=O)O)cc1,inactive,inactive,inactive,,
CN(C)CCc1c[nH]c2ccc(C[C@H]3COC(=O)N3)cc12,inactive,inactive,inactive,,
CC(N)C12CC3CC(CC(C3)C1)C2 (stereo not drawn),inactive,inactive,inactive,,
Nc1ccc(O)c(C(=O)O)c1,inactive,inactive,inactive,,
COc1cc(NC(C)CCCN)c2ncccc2c1 (stereo not drawn),inactive,inactive,inactive,,
CCOC(=O)[C@H](CCc1ccccc1)N[C@@H](C)C(=O)N1Cc2cc(OC)c(OC)cc2C[C@H]1C(=O)O,inactive,inactive,inactive,,
CN(C)c1ccc(O)c2c1C[C@H]1C[C@H]3[C@H](N(C)C)C(=O)C(C(N)=O)=C(O)[C@@]3(O)C(=O)C1=C2O,inactive,inactive,inactive,,
CCCCS(=O)(=O)N[C@@H](Cc1ccc(OCCCCC2CCNCC2)cc1)C(=O)O,inactive,inactive,inactive,,
Cc1ccnc2c1NC(=O)c1cccnc1N2C1CC1,inactive,inactive,inactive,,
CC(c1cc2ccccc2s1)N(O)C(N)=O (stereo not drawn),inactive,inactive,inactive,,
CC(C(=O)O)c1cccc(C(=O)c2ccccc2)c1 (stereo not drawn),inactive,inactive,inactive,,
CS(=O)(=O)CCNCc1ccc(-c2ccc3ncnc(Nc4ccc(OCc5cccc(F)c5)c(Cl)c4)c3c2)o1,inactive,inactive,inactive,,
CCC(=O)O[C@H]1[C@H](O[C@@H]2[C@@H](C)[C@H](O[C@H]3C[C@@](C)(OC)[C@@H](O)[C@H](C)O3)[C@@H](C)C(=O)O[C@H](CC)[C@@](C)(O)[C@H](O)[C@@H](C)C(=O)[C@H](C)C[C@@]2(C)O)O[C@H](C)C[C@@H]1N(C)C,inactive,inactive,inactive,,
Cc1onc(-c2ccccc2Cl)c1C(=O)N[C@@H]1C(=O)N2[C@@H]1SC(C)(C)[C@@H]2C(=O)O,inactive,inactive,inactive,,
O=C1CCc2ccc(OCCCCN3CCN(c4cccc(Cl)c4Cl)CC3)cc2N1,inactive,11.2 µM (active),inactive,,

SMILES,Potency [1],Potency [2],Potency [3],Potency [4],Potency [5]
NC(=O)N1c2ccccc2CC(=O)c2ccccc21,inactive,inactive,inactive,,
CC(C)(C#N)c1cc(Cn2cncn2)cc(C(C)(C)C#N)c1,inactive,inactive,inactive,,
Cc1cc2c(s1)Nc1ccccc1N=C2N1CCN(C)CC1,inactive,inactive,inactive,,
COc1nc(N)nc2c1ncn2[C@@H]1O[C@H](CO)[C@@H](O)[C@@H]1O,inactive,inactive,inactive,,
Cc1[nH]cnc1CN1CCc2c(c3ccccc3n2C)C1=O,inactive,inactive,inactive,,
Cc1nccn1CC1CCc2c(c3ccccc3n2C)C1=O (stereo not drawn),inactive,inactive,inactive,,
CCC1C(=O)OCC1Cc1cncn1C (stereo not drawn),inactive,inactive,inactive,,
NC1[C@H]2CN(c3nc4c(cc3F)c(=O)c(C(=O)O)cn4-c3ccc(F)cc3F)C[C@@H]12 (stereo partly drawn),inactive,inactive,inactive,,
CN(C)CCOC(C)(c1ccccc1)c1ccccn1 (stereo not drawn),inactive,inactive,inactive,,
NS(=O)(=O)c1cc2c(cc1C(F)(F)F)NCNS2(=O)=O,inactive,inactive,inactive,,
COC(=O)C1=C(C)NC(C)=C(C(=O)OC(C)C)C1c1cccc2nonc12 (stereo not drawn),inactive,inactive,inactive,,
CC(=O)CCCCn1c(=O)c2c(ncn2C)n(C)c1=O,inactive,inactive,inactive,,
Cc1cccc(Nc2ccccc2C(=O)O)c1C,inactive,inactive,inactive,,
CN1CCC[C@@H]1Cc1c[nH]c2ccc(CCS(=O)(=O)c3ccccc3)cc12,inactive,inactive,inactive,,
CC[C@H](C)C(=O)O[C@H]1C[C@@H](C)C=C2C=C[C@H](C)[C@H](CC[C@@H]3C[C@@H](O)CC(=O)O3)[C@H]21,inactive,,14.1 µM (active),,
CNS(=O)(=O)CCc1ccc2[nH]cc(C3CCN(C)CC3)c2c1,inactive,inactive,inactive,,
C=C1C[C@@H]2[C@H](CC[C@]3(C)C(=O)CC[C@@H]23)[C@@]2(C)C=CC(=O)C=C12,inactive,inactive,inactive,inactive,inactive
CC(=O)O[C@]1(C(C)=O)CC[C@H]2[C@@H]3C=C(Cl)C4=CC(=O)[C@@H]5C[C@@H]5[C@]4(C)[C@H]3CC[C@@]21C,inactive,,inactive,,
